Measured values published in ChEMBL document CHEMBL4513216, “Probing the Open Global Health Chemical Diversity Library for Multistage-Active Starting Points for Next-Generation Antimalarials” (ACS Infect Dis, 2020).
In all, about 68,000 compounds went through this assay and about 2,700 (4%) showed an effect of 50% or more. The sample as a whole holds a higher share of strong results than the screen did.

What follows are compounds tested on Plasmodium berghei (assay: Screen against P. berghei liver stage (PbLuc), transformed with Luciferase, at 2uM). Conditions: tested at 2 uM.
Type: functional, HepG2

Structure (SMILES)	INHIBITION
CCN(CC1CCOCC1)C(=O)C1CC(=O)N(Cc2cccnc2)C1 (stereo not given)	10.83%
CCc1ncc(C(=O)N2CCN(c3cnn(C)c(=O)c3)CC2)cn1	24.36%
O=C(NCC1CC1)C1CCC2(CCN(C(=O)c3ccncc3)CC2)O1 (stereo not given)	52.36%
COc1ccc(C)cc1CC(=O)Nc1cc(C)n[nH]1	-19.45%
CSCCCNC(=O)Nc1cccc(-c2nccn2C)c1	11.78%
O=C(O)c1csc(S(=O)(=O)N2CCCc3cccc(OC(F)F)c32)c1	-58.31%
CCOCCCC(=O)Nc1ccc(OCc2noc(C3CC3)n2)cc1	18.09%
Cn1nc(C2CC2)c2c1NC(=O)CC2c1cc(CN2CCCC2)cs1 (stereo not given)	73.26%
O=C(NCCN1CCOCC1)NCC(O)c1cccc(F)c1 (stereo not given)	-27.69%
CN(C)Cc1cnc(C2CCN(C(=O)c3ccccc3F)C2)[nH]1 (stereo not given)	-17.01%
Cc1ccc2nc(CN(C)Cc3n[nH]c4c3CCCCC4)[nH]c2c1C	-17.01%
CC(C#N)NS(=O)(=O)c1ccc2c(c1)N(C)CCC2 (stereo not given)	-95.81%
NC(=O)c1csc(N2CCCC(c3nc4ccccc4[nH]3)C2)n1 (stereo not given)	-41.06%
COCc1nc(C(=O)NS(=O)(=O)c2ccc(Cl)cc2F)cs1	-7.88%
CCn1cnc(NC(=O)NCC2CCS(=O)(=O)CC2)n1	28.85%
CC(C)c1nn(C)c(N2CCOCC2)c1CNC(C)c1ccco1 (stereo not given)	53.98%
O=C(CN1C(=O)CCC1=O)N1CCC(S(=O)(=O)Cc2ccco2)CC1	53.81%
Cc1ccc(-c2noc(C3CCN3C(=O)c3cc[nH]n3)n2)s1 (stereo not given)	-24.35%
O=c1nc(SCc2cccnc2)c2c(n1CCO)CCCC2	13.46%
COc1ccnc(CN2CCCC(CCc3ccccc3)C2)c1OC (stereo not given)	11.37%
Cc1cc(CN2Cc3ccccc3CC2c2nnc(C)o2)on1 (stereo not given)	21.91%
O=C(NCC1CCOC1)N1CCN(Cc2ccc3c(c2)CCO3)CC1 (stereo not given)	10.62%
CCOc1ccc(C(=O)NCCCNc2ncccn2)cc1	50.59%
Cc1cc(C)n(CCCC(=O)N2CCc3ncc(Cl)cc3C2)n1	51.99%
Cc1cc(CN2CCN(C(=O)NCc3ccc(C)s3)CC2)on1	6.63%
COc1ncc(C(=O)NCc2ccc(Br)cc2)cn1	18.8%
Cc1nccn1CCC(=O)N1CCC2(CCC(=O)N(CC3CC3)C2)CC1	-63.27%
CCn1c(C2CCN(C(=O)c3ccc4cc[nH]c4c3)CC2)n[nH]c1=O	-9.71%
CC1CCCCN1C(=O)COc1nc(C(C)(C)C)no1 (stereo not given)	47.04%
CCn1nc(C)c(CN(CCOC)C(=O)c2ccccc2N(C)C)c1C	15.74%
